Among all 69,000 compounds or so, about 8,600 (12%) showed an effect of 50% or more. The list comes from a sample in which strong results are over-represented; it also holds similar structures and randomly drawn compounds.
test system: Plasmodium berghei; assay: Screen against P. berghei liver stage (PbLuc), transformed with Luciferase, at 10uM; type: functional, HepG2; conditions: tested at 10 uM

SMILES | INHIBITION
N#Cc1ccc(SCCC(=O)NC(N)=O)cc1 | -33.4%
Cc1cnn(C2CN(CC(=O)NCCc3cccs3)C2)c1 | 45.7%
C[C@H]1C[C@H]2CN(Cc3ccccn3)CC[C@@H]2O1 | 46.2%
c1nc(CN2CCC3(CC2)COCCN3CC2CC2)c[nH]1 | -2.17%
Cc1nn(C)c(C)c1CC(=O)NCc1cccnc1N1CCOCC1 | 1.48%
CCc1nc(NCCn2cccn2)c2c(n1)c(C)nn2C | 19.3%
Cc1ccc(-c2cc(C(=O)N(C)Cc3noc4c3CCCC4)[nH]n2)o1 | 34.5%
CC(C)c1nccn1C1CCCN(C(=O)c2cc(C(N)=O)cs2)C1 (centres undefined) | 35.3%
CC(C(=O)Nc1ccc(N2CCCC2)nc1)n1cncn1 (centres undefined) | 56.1%
Cc1cc(NCc2ccc(N3CCNC(=O)C3)cc2)nc(C)n1 | 61.8%
CNC(=O)N1C[C@H]2N(c3ncccn3)CCC[C@@]2(C(=O)NCC2CC2)C1 | 17.7%
CCOC1CC2(CCN(C(=O)COC)CC2)c2cc(F)ccc21 (centres undefined) | 19.8%
c1cnc2c(-c3nccn3C[C@@H]3CCCN4CCCC[C@H]34)cccc2c1 | 20.2%
Cc1nn(C)cc1Cn1c(=O)ccc2ccccc21 | 33%
COc1ccc(-c2ccnc3nc(N4CCCCC4)[nH]c(=O)c23)cc1 | 30.8%
COc1ccccc1OCCN(C)Cc1c(C2CC2)[nH]c2ncccc12 | 10.7%
CCOc1cc(CN(C)CCC(=O)OC)ccc1OC(F)F | 54.5%
COCCC1COC2(CCN(C(=O)c3cccnc3)CC2)C1 (centres undefined) | 34.6%
Cn1cc(-c2ncnc3c2CCN(C(=O)c2cscn2)CC3)cn1 | 14.6%
CCS(=O)(=O)N1CCc2c(COCc3ccncc3)cncc2C1 | 66.6%
Cc1ccc(-c2ncc(C(=O)NCCS(N)(=O)=O)s2)c(C)c1 | -37.3%
O=C(N[C@@H]1c2ccccc2C[C@@H]1O)C1CCN(Cc2ccco2)CC1 | 48.4%
O=C(c1ccccn1)N1CC[C@@H](N2CCOCC2)[C@@H]1Cc1ccccc1 | 39.2%
COc1ccc(NC2(C(=O)N3CCCn4cncc4C3)CCCC2)cc1 | 18.5%
CC(NC(=O)CCc1cccs1)c1nnc2n1CCCCC2 (centres undefined) | -29.1%

SMILES | INHIBITION
COCCN(C)C[C@@H]1CN(c2cc(C)nc3ccccc23)C[C@@H]1CO | -34.8%
Cn1nc(CNC(=O)c2ccc(OC(F)(F)F)cc2)c2c1CCOC2 | -6.42%
COCc1cccc(C(=O)N2CCCC2)c1 | 1.98%
CN1N=C(C(=O)N2CCCC(n3ccnc3)C2)CCC1=O (centres undefined) | 21.6%
Cn1cnc2cc(C(=O)NS(=O)(=O)CC3CCCC3)ccc21 | -20.6%
O=C(NCCNc1ncccn1)N1CCN(Cc2cccnc2)CC1 | 57.8%
CC(Sc1n[nH]c(-c2ccc3c(c2)CCC3)n1)C(N)=O (centres undefined) | -56.1%
Cc1cc(CN2CCN(C(c3ccccc3)c3ccccc3)CC2)no1 | 85.4%
CC(C1CCN(Cc2cnn(C)c2C2CC2)CC1)N1CCCC1 (centres undefined) | 40.9%
CC(C)[C@@H]1CN(C2CCN(Cc3ccccc3)CC2)C[C@H]1NS(C)(=O)=O | 64.9%
COc1ccc(C2CC(=O)NCc3nc(N(C)C)sc32)c(O)c1 (centres undefined) | 36.6%
COCCN(C)C(C(=O)O)c1ccc(F)c(C)c1 (centres undefined) | 14%
Cc1cn2nc(N3CCCC3Cn3cccn3)sc2n1 (centres undefined) | -12.1%
CCN1CC2(CCCCN2C(=O)c2ccsc2)CC1=O (centres undefined) | -8.51%
Cc1cc(C(=O)Nc2ccn(CCCN3CCCC3)n2)no1 | 38.4%
O=S(=O)(Nc1ccc2c(c1)OCCO2)N1CCCCC1 | 8.44%
Cc1cc(NC(=O)c2ccc(Br)cc2F)n(C)n1 | -77%
Cc1nc(CN(C)C2CCN(Cc3ccc4ccccc4n3)C2)no1 (centres undefined) | 70.1%
Cc1nn2cnnc2c(C)c1CCC(=O)Nc1nnc(C2CC2)s1 | -31.1%
Cc1noc(C)c1C(=O)N1Cc2ncn(C)c2C(COCC(C)C)C1 (centres undefined) | 36.7%
Cc1nc(CCCNC(=O)C2CC(=O)N(C3CCCC3)C2)sc1C (centres undefined) | 44.7%
Cc1c(COC(C)C)cccc1NC(=O)N1CCCC(CO)C1 (centres undefined) | 49.1%
CC(C)Cc1nc(CN2CCc3onc(-c4cccc(F)c4)c3C2)no1 | 82.5%
Cc1ccsc1CN(Cc1ccccn1)CC(C)C | -21.5%

— ChEMBL document CHEMBL4513216, “Probing the Open Global Health Chemical Diversity Library for Multistage-Active Starting Points for Next-Generation Antimalarials” (ACS Infect Dis, 2020)
